Screens (PubChem)
Avidin bead fluor = green autofluorescence of compounds with avidin beads – biophysical, 488/530 nm, flow cytometry, artefact control, profiling panel | 220,000 compounds, 0.38% hits | compound fluorescence 488/530 nm; active compounds read high | AID 1775, 2009 | fluorescence (KMESF) at 10 µM; in the data active = fluorescence above about 47
RGS8-Gao = RGS8-Galphao binding modulators, primary screen, biochemical, multiplexed bead flow cytometry; actives lie on both sides; response (percent of control binding), % at 10 µM; 220,000 compounds, 0.34% hits; AID 1423, 2008; in the data active = response below about 60% or above about 140%; inactive = in between;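 note: Galphao activated as the GDP aluminium fluoride complex binding bead-coupled RGS8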
Target sequence (P09471 whole entry, looked up): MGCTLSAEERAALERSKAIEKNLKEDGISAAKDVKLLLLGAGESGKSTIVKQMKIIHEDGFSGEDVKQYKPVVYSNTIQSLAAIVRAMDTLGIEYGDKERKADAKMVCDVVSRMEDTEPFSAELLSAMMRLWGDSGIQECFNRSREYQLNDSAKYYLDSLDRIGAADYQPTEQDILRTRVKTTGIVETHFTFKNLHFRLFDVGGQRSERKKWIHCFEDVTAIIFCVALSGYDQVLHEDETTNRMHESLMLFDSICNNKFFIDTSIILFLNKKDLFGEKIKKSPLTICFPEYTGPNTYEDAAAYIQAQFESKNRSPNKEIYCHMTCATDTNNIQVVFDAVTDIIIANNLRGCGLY
RGS7-Gao reg = RGS7-Galphao binding modulators, primary screen, biochemical, multiplexed bead flow cytometry; actives lie on both sides; binding response (% of control), % at 10 µM; 220,000 compounds, 0.35% hits; in the data active = binding response below about 49% or above about 150%; inconclusive = no clear call, values can overlap the other calls; inactive = in between;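 note: fluorescent Galphao held in activated GDP-AlF4 state binding bead-coupled RGS7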
RGS16-Gao = modulators of RGS16 binding to Galphao, primary screen, biochemical, human proteins, multiplexed bead flow cytometry; Regulator of G-protein signaling 16 (Homo sapiens) + Guanine nucleotide-binding protein …; bead-based flow cytometry RGS16-Galphao binding, fluorescence; actives lie on both sides; binding response (% of control), % at 10 µM; 220,000 compounds, 0.38% hits;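 note: Galphao activated by GDP with aluminum fluoride before binding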
Target sequence (O15492 whole entry, looked up): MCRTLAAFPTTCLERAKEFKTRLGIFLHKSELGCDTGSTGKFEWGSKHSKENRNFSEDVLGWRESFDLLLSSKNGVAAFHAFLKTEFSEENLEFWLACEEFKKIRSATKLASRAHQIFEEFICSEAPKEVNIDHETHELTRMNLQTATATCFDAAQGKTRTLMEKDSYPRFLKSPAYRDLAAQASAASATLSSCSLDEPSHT
Target sequence (P09471 whole entry, looked up): as the sequence (P09471 whole entry, looked up) above
GSH fluor = compound fluorescence on glutathione beads, profiling panel, artefact control, biophysical, 488/530 nm, flow cytometry | GSH beads flow cytometry, compound fluorescence 488/530 nm; active compounds read high | fluorescence (KMESF) at 10 µM | 190,000 compounds, 0.25% hits | AID 1776, 2009; in the data active = fluorescence above about 89;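 note: glutathione beads carrying GST-tagged Bcl family fusion proteins plus one bare bead set; values are compound well signal with DMSO vehicle wells as background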
RGS4-Gao reg = modulators of RGS4 binding to Galphao, primary screen, biochemical, multiplexed bead flow cytometry | Guanine nucleotide-binding protein G(o) subunit alpha (Homo sapiens), P09471 | actives lie on both sides | binding response (% of control), % at 10 µM | 220,000 compounds, 0.33% hits | AID 1415, 2008; in the data active = binding response below about 49% or above about 150%; inactive = in between;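 note: fluorescent Galphao activated with aluminum fluoride binding bead-coupled RGS4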
RGS-Gao = modulators of RGS–Galpha-o binding, primary screen, biochemical, multiplexed beads, flow cytometry, RGS4/7/8/16/19 | multiplexed bead flow cytometry | AID 1504, 2009 | shares compounds with RGS16-Gao | 1,600 compounds, 99% hits | RGS4–Galpha-o binding response, % at 10 µM;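 note: fluorescently labeled Galpha-o bound to GDP with aluminium fluoride binding biotinylated RGS beads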
Avidin counter = disruption of biotin probe capture by avidin, counter-screen for RGS protein interaction modulators, biochemical, flow cytometry, bead-based. shares compounds with RGS16-Gao. streptavidin beads, fluorescein-biotin binding. inhibition, % at 10 µM. 1,700 tested, under 10 active. AID 1783, 2009;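 active = inhibition above 50%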;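 note: median green fluorescence of gated singlet beads compared with DMSO control wells; 0% = DMSO wells and 100% = complete loss of bead fluorescence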
RGS8-Gao single = RGS8-Galphao binding modulators, confirmation, biochemical, multiplexed bead flow cytometry, single concentration. 1,700 compounds, 3% hits. shares compounds with RGS16-Gao. bead-based flow cytometry RGS8-Galphao binding, fluorescence; actives lie on both sides. binding response (% of control), % at 10 µM; in the data active = binding response below about 72% or above about 130%; inactive = in between;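 note: Galphao activated as GDP AlF4 complex before binding bead RGS8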
RGS7-Gao confirm = RGS7-Galphao binding modulators, confirmation, biochemical, multiplexed bead flow cytometry, single concentration; shares compounds with RGS16-Gao; AID 1837, 2009; 1,700 compounds, 7.8% hits; response (percent of control binding), % at 10 µM; bead-based flow cytometry RGS7-Galphao binding; actives lie on both sides; in the data active = response below about 75% or above about 130%; inactive = in between;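 note: fluorescent Galphao activated with GDP and aluminum fluoride binding bead-coupled RGS7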
RGS16-Gao single = modulators of RGS16-Galphao protein binding, confirmation, biochemical, single concentration, multiplexed bead flow cytometry. 1,700 compounds, 4% hits. bead-based flow cytometry; actives lie on both sides. shares compounds with RGS16-Gao. response (% of control binding), % at 10 µM. AID 1838, 2009; in the data active = response below about 74% or above about 130%; inactive = in between;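 note: Galphao activated as the GDP aluminium fluoride complex binding bead-coupled RGS16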
RGS4-Gao single = modulators of RGS4-Galphao protein binding, confirmation, biochemical, single concentration, multiplexed bead flow cytometry; shares compounds with RGS16-Gao; actives lie on both sides; binding response (% of control), % at 10 µM; 1,700 compounds, 4% hits; AID 1840, 2009; in the data active = binding response below about 74% or above about 130%; inactive = in between
RGS19-Gao single = regulators of RGS19-Galphao binding, confirmation, biochemical, single point, multiplexed bead flow cytometry | bead-based flow cytometry RGS19-Galphao binding; actives lie on both sides | response (percent of control binding), % at 10 µM | AID 1841, 2009 | 1,700 compounds, 5% hits | shares compounds with RGS16-Gao; in the data active = response below about 50% or above about 160%; inactive = in between;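 note: 100% = no compound control and 0% = blank background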
* marks the source's active call; other numbers are inactive results; ? = inconclusive; nt = no result shown; [ ] = another dose, or the depositor's remark. This is a sample that favours compounds with a hit; in the whole collection about 1.2% have one here. Unless noted, the rule behind the calls is not given here.

SMILES	Avidin bead fluor	RGS8-Gao	RGS7-Gao reg	RGS16-Gao	GSH fluor	RGS4-Gao reg	RGS-Gao	Avidin counter	RGS8-Gao single	RGS7-Gao confirm	RGS16-Gao single	RGS4-Gao single	RGS19-Gao single
CC(C)Sc1nc2ccc(N3C(=O)C4CCCCC4C3=O)cc2s1 (stereo unspecified)	2	65	89	21*	10	88	88*	-4	114	108	120	107	116
C/C=C(\C)C(=O)NCCN1C2=NC[C@H](Cc3ccccc3)N2C[C@H]1Cc1ccc(O)cc1	0	24*	20*	19*	20	34*	nt	-2	103	104	99	99	112
COC(=O)CNC(=O)CN1c2cccc3cccc(c23)S1(=O)=O	28	98	95	99	17	100	nt	nt	nt	nt	nt	nt	nt
C#CCn1c(=NC(=O)c2cc(-c3cccs3)nc3ccccc23)sc2cc(S(N)(=O)=O)ccc21	0	47*	34*	84	5	80	80*	-1	97	91	98	94	90
Cc1cccc(C(=O)NC2CC(C)(C)NC(C)(C)C2)c1	82*	98	172*[activator]	113	14	101	101*	1	92	93	92	92	84
CC1CC2=C(C(=O)O1)C(C)Nc1ccccc1N2 (stereo unspecified)	8	85	87	22*	15	86	86*	-1	102	99	102	101	83
Cc1cc(N2CCOCC2)ccc1/C=C\[N+](=O)[O-]	4	106	102	116	11	102	nt	nt	nt	nt	nt	nt	nt
Cc1ccc(N2C(=O)[C@@H]3C(c4cccnc4)=NO[C@@H]3C2=O)cc1	3	104	?	103	nt	102	nt	nt	nt	nt	nt	nt	nt
C#CCOCCOCCOCCNc1nc(N2CCN(C(=O)[C@H](Cc3cc4ccccc4[nH]3)n3cc([C@@H](N)CC(C)C)nn3)CC2)nc(N2CCN(C(=O)[C@H](Cc3cc4ccccc4[nH]3)n3cc([C@@H](N)CC(C)C)nn3)CC2)n1	5	103	102	98	15	107	nt	nt	nt	nt	nt	nt	nt
Cc1cc(C)c(C#N)c(N)n1	nt	nt	nt	nt	11	nt	nt	0	101	99	99	102	94
CN1CCN(CCC(=O)Nc2ccc(Br)cc2)CC1	11	100	99	102	16	100	nt	nt	nt	nt	nt	nt	nt
Cc1cc(/C=C2\SC(=S)N(C)C2=O)c(C)n1-c1cccc(O)c1	6	102	?	99	nt	96	nt	nt	nt	nt	nt	nt	nt
COc1ccc(-n2c(C)nc(N)c2C(=O)c2ccccc2)cc1	8	103	?	101	nt	101	nt	nt	nt	nt	nt	nt	nt
CCOC(=O)C1CCCN(CCC(=O)Nc2ccccc2C)C1 (stereo unspecified)	11	98	95	98	10	95	nt	nt	nt	nt	nt	nt	nt
CC1(C)Cc2cccc(OCC(=O)Nc3cc(C(F)(F)F)ccc3N3CCOCC3)c2O1	141*	97	226*[activator]	107	22	118	118*	0	99	99	100	101	90
COC(C(=O)Nc1ccc(S(=O)(=O)Nc2c(C)cccc2C)cc1)c1ccccc1 (stereo unspecified)	14	100	102	106	14	102	nt	nt	nt	nt	nt	nt	nt
CCOC(=O)c1cnc(SCC(=O)N2CCOCC2)nc1N	8	106	108	111	12	105	nt	nt	nt	nt	nt	nt	nt
O=[N+]([O-])c1ccc(Sc2ccccc2)nc1	5	103	98	106	13	100	nt	nt	nt	nt	nt	nt	nt
O=C(Nc1ccccc1)N(C1=NCCC1)c1ccccc1	5	101	?	103	nt	104	nt	nt	nt	nt	nt	nt	nt
O=C(O[C@@H]1OC2COC(=O)c3cc(O)c(O)c(O)c3-c3c(cc(O)c(O)c3O)C(=O)O[C@@H]([C@H]1O)[C@@H]2O)c1cc(O)c(O)c(O)c1	1	44*	22*	23*	8	34*	nt	-2	35*	4.1*	35*	19*	42*
CC1=C(C(=O)OCC2CCCO2)C(c2coc3ccccc3c2=O)C2=C(CC(C)(C)CC2=O)N1 (stereo unspecified)	9	97	92	97	14	95	nt	nt	nt	nt	nt	nt	nt
C/C(CC(=O)NC12CC3CC(CC(C3)C1)C2)=N\NC(=O)c1ccc(C)cc1	11	101	102	102	12	99	nt	nt	nt	nt	nt	nt	nt
Cc1ccc(CN2CCN(C(=O)C3CCCO3)CC2)cc1 (stereo unspecified)	6	101	101	108	50	100	nt	nt	nt	nt	nt	nt	nt
CCCCOC(=O)c1ccc(NC(=O)c2ccccc2OC)cc1	2	70	79	18*	7	77	77*	1	102	106	102	104	102
COc1cc(CNCc2ccc(SC)cc2)cc(OC)c1	9	105	99	120	19	95	nt	nt	nt	nt	nt	nt	nt
C/C(=C\c1ccccc1)C(=O)Nc1ccc(S(=O)(=O)Nc2ncccn2)cc1	7	101	101	97	16	96	nt	nt	nt	nt	nt	nt	nt
